Results: PubChem BioAssay (Tox21)
Inconclusive results are not listed. The source made the active and inactive calls. Unless noted, calls come from the whole dose curve; as a rule, active = well fitted curve in the direction sought with a large enough effect in the repeat runs; inconclusive = weak or mixed curves; inactive = no such curve, though single readings can be large; an effect the other way counts as inactive or inconclusive.

Assays:
[1] = qHTS assay to identify small molecule agonists of the vitamin D receptor (VDR) signaling pathway - cell viability counter screen (AID 743224); note: series mostly up to about 63 µM; % is set by controls: 0 for no effect and ±100 for the full control effect; nearly all actives have a fitted effect of over 50% in size
Summary of the method: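 In parallel with the bla FRET readout, cytotoxicity toward VDR-bla cells after 16 h compound exposure was assessed by CellTiter-Glo, with luminescence recorded after a 30 min room-temperature incubation.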

[2] = qHTS assay to identify small molecule antagonists of the vitamin D receptor (VDR) signaling pathway - cell viability counter screen (AID 743225); note: % is set by controls: 0 for no effect and ±100 for the full control effect; nearly all actives have a fitted effect of over 50% in size
Summary of the method: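 Viability counter screen run in the same wells as the beta-lactamase reporter assay: HEK 293T VDR-UAS-bla cells, 16 h compound exposure at 37C with 3 nM (final) 1-alpha,25-dihydroxyvitamin D3. CellTiter-Glo luminescence, 30 min, room temperature.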

[3] = qHTS assay to identify small molecule agonists of the NFkB signaling pathway (AID 1159509; active = well fitted curve in the direction sought with a large enough effect in the signal ratio in the repeat runs, not every such curve was filed as active; the % refers to the signal ratio; note: series mostly up to about 61 µM; % is set by controls: 0 for no effect and ±100 for the full control effect)
Summary of the method: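 Agonist activity was read as beta-lactamase-driven FRET change (460 and 530 nm emission, 405 nm excitation) following 1.5 hr substrate loading at room temperature. Beforehand, ME-180 NFkB-bla reporter cells were treated with compounds for 5 hr at 37 C.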

[4] = qHTS assay to identify small molecule agonists of the NFkB signaling pathway - cell viability counter screen (AID 1159515; calls by dose curve; note: series mostly up to about 61 µM; % is set by controls: 0 for no effect and ±100 for the full control effect; nearly all actives have a fitted effect of over 55% in size)
Summary of the method: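 Plate 2,000 NFkB-bla ME-180 cells/well; incubate overnight. Add compounds, 5 hr at 37 C. Add FRET substrate, 1.5 hr RT. Add CellTiter-Glo, 30 min RT; read luminescence.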

[5] = qHTS assay to identify small molecule agonists of the endoplasmic reticulum stress response signaling pathway (AID 1159516; active = well fitted activation curve with a large enough effect in the signal ratio in the repeat runs, not every such curve was filed as active; the % refers to the signal ratio; note: % is set by controls: 0 for no effect and ±100 for the full control effect)
Summary of the method: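 Beta-lactamase expression from the ER stress response element in HeLa reporter cells is quantified with the LiveBLAzer B/G FRET substrate, read at 405 nm excitation after 2 hr at room temperature, following 5 hr compound treatment at 37 C.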

[6] = qHTS assay to identify small molecule agonists of the endoplasmic reticulum stress response signaling pathway - cell viability counter screen (AID 1159517; calls by dose curve; note: series mostly up to about 61 µM; % is set by controls: 0 for no effect and ±100 for the full control effect; nearly all actives have a fitted effect of over 50% in size)
Summary of the method: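 Cpd-treated ESRE-bla HeLa (5 hr, 37 C) → LiveBLAzer 2 hr RT → CellTiter-Glo 30 min RT → luminescence.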

[7] = qHTS assay to identify small molecule antagonists of the retinoid-related orphan receptor gamma (ROR-gamma) signaling pathway - cell viability counter screen (AID 1159520); note: % is set by controls: 0 for no effect and ±100 for the full control effect; nearly all actives have a fitted effect of over 50% in size
Summary of the method: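 Tet-on ROR gamma CHO cells (1,000/well) were plated 4 hr, given compounds in DMSO for 2 hr at 37 C, then induced with 1 uM final doxycycline for 16 hr. Viability was read as ATP by CellTiter-Glo luminescence after 30 min.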

[8] = molecular target: Nuclear receptor ROR-gamma (Homo sapiens) (UniProt P51449); assay: qHTS assay to identify small molecule antagonists of the retinoid-related orphan receptor gamma (ROR-gamma) signaling pathway (AID 1159521)
Summary of the method: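 Luminescence readout (ONE-Glo, 30 min RT) after 16 h doxycycline induction; loss of signal scored as antagonism. CHO cells with TET-inducible RORγ and RORE-LUC reporter; compounds added 2 h before 1 uM final doxycycline.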

[9] = qHTS assay to identify small molecule agonists of the AP-1 signaling pathway - cell viability counter screen (AID 1159525; calls by dose curve; note: nearly all actives have a fitted effect of over 55% in size)
Summary of the method: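 Each titration point was normalised to DMSO and tetra n-octyl ammonium bromide controls. The read was Cell Titer Glo luminescence after 30 min at RT, following 5 h compound exposure of ME-180 AP-1-bla cells at 37 °C.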

[10] = qHTS assay to identify small molecule agonists of the AP-1 signaling pathway (AID 1159526; calls by dose curve; note: % is set by controls: 0 for no effect and ±100 for the full control effect)

CCc1c(C)[nH]c2c1C(=O)C(CN1CCOCC1)CC2 (configuration not stated)
inactive: outcome [1] | outcome [2] | outcome [3] | outcome [4] | outcome [5] | outcome [6] | Potency [7] | Potency [8] | outcome [9]

OCCc1ccncc1
inactive: outcome [1] | outcome [2] | outcome [3] | outcome [4] | outcome [5] | outcome [6] | Potency [7] | Potency [8] | outcome [9]

O=Cc1ccc([N+](=O)[O-])cc1
inactive: outcome [1] | outcome [2] | outcome [3] | outcome [4] | outcome [5] | outcome [6] | Potency [7] | Potency [8] | outcome [9]

COC=O
inactive: viability change, negative = cytotoxic [2] 18% [at 6.95 µM] | activation [3] 0.465% [at 6.95 µM] | activity, negative = cytotoxic [4] -3.71% [at 6.95 µM] | activation [5] -0.899% [at 6.95 µM] | activity change, negative = cytotoxicity [6] -18.1% [at 6.95 µM] | activity, negative = cytotoxicity [7] -1.04% [at 8.39 µM] | activity change, negative = inhibition [8] -0.709% [at 8.39 µM] | viability change, negative = cytotoxic [9] 12.8% [at 6.97 µM] | activation [10] -1.7% [at 6.97 µM]

CS(C)=O
inactive: outcome [2] | outcome [3] | outcome [4] | outcome [5] | outcome [6] | Potency [7] | Potency [8] | outcome [9] | Potency [10]

Oc1ccc(CCNCCCCCCNCCc2ccccc2)cc1O
inactive: outcome [2] | outcome [3] | outcome [4] | outcome [5] | outcome [6] | Potency [7] | Potency [8] | outcome [9] | Potency [10]

C=CC(O)CCCCC (configuration not stated)
inactive: outcome [1] | outcome [2] | outcome [3] | outcome [4] | outcome [5] | outcome [6] | Potency [7] | Potency [8] | outcome [9] | Potency [10]

CC(C)NC(=O)c1ccccc1N
inactive: outcome [1] | outcome [2] | outcome [3] | outcome [4] | outcome [5] | outcome [6] | Potency [7] | Potency [8] | outcome [9] | Potency [10]

N#C[C@@H]1CC(F)(F)CN1C(=O)CNC1CC2CCC(C1)N2c1ncccn1 (some centres not stated)
inactive: outcome [2] | outcome [3] | outcome [4] | outcome [5] | outcome [6] | Potency [7] | Potency [8] | outcome [9] | Potency [10]

C1=COCCC1
inactive: outcome [1] | outcome [2] | outcome [3] | outcome [4] | outcome [5] | outcome [6] | Potency [7] | Potency [8] | outcome [9] | Potency [10]

CC(C)CC(C)(C)C
inactive: outcome [2] | outcome [3] | outcome [4] | outcome [5] | outcome [6] | Potency [7] | Potency [8] | outcome [9] | Potency [10]

CCCCCCCCCCCCCCCCN
inactive: outcome [1] | outcome [2] | outcome [3] | outcome [4] | outcome [5] | outcome [6] | Potency [7] | Potency [8] | outcome [9]

OCCCO
inactive: outcome [1] | outcome [2] | outcome [3] | outcome [4] | outcome [5] | outcome [6] | Potency [7] | Potency [8] | outcome [9] | Potency [10]

COc1ccc(CN(CCN(C)C)c2ncccn2)cc1
inactive: outcome [1] | outcome [3] | outcome [4] | outcome [5] | outcome [6] | Potency [7] | Potency [8] | outcome [9]

c1ccc(CCNc2nc(-c3ccccc3)cs2)cc1
inactive: outcome [1] | outcome [2] | outcome [3] | outcome [4] | outcome [5] | outcome [6] | Potency [7] | Potency [8] | outcome [9]

O=C(Nc1ccccc1)c1cc([N+](=O)[O-])ccc1Cl
inactive: outcome [1] | outcome [2] | outcome [3] | outcome [4] | outcome [5] | outcome [6] | Potency [7] | Potency [8] | outcome [9] | Potency [10]

C=CC(=O)OCCCCCCCCCC
inactive: outcome [1] | outcome [2] | outcome [3] | outcome [4] | outcome [5] | outcome [6] | Potency [7] | Potency [8] | outcome [9]

CCCCCCCCCCCCCCCCC(=O)O
inactive: outcome [1] | outcome [2] | outcome [3] | outcome [4] | outcome [5] | outcome [6] | Potency [7] | Potency [8] | outcome [9]

NCCOCCOCCN
inactive: outcome [1] | outcome [2] | outcome [3] | outcome [4] | outcome [5] | outcome [6] | Potency [7] | Potency [8] | outcome [9] | Potency [10]

Cc1cccc(C)c1NC(=O)CN1CCCC1
inactive: outcome [1] | outcome [2] | outcome [3] | outcome [4] | outcome [5] | outcome [6] | Potency [7] | Potency [8] | outcome [9]

CC1(C)[C@@H]2CC[C@]3(C2)[C@@H]1C(=O)CCC3(C)C
inactive: outcome [1] | outcome [2] | outcome [3] | outcome [4] | outcome [5] | outcome [6] | Potency [7] | Potency [8] | outcome [9]

O=C(c1ccco1)N1CCNCC1
inactive: outcome [1] | outcome [2] | outcome [3] | outcome [4] | outcome [5] | outcome [6] | Potency [7] | Potency [8] | outcome [9]

O=C(Cl)c1cc(Cl)cc(Cl)c1
inactive: outcome [1] | outcome [2] | outcome [3] | outcome [4] | outcome [5] | outcome [6] | Potency [7] | Potency [8] | outcome [9] | Potency [10]

Cc1cc(C)c(C)c(O)c1
inactive: outcome [1] | outcome [2] | outcome [3] | outcome [4] | outcome [5] | outcome [6] | Potency [7] | Potency [8] | outcome [9]
